Data published in PubChem BioAssay (Tox21).
“And” between values parts separate entries of the source, which are not always exact repeats. Identical values can stand only once. Results filed as inconclusive are left out. Where a call stands in place of a potency, no number is given. A structure can be active in one record and inactive in another. The source made the active and inactive calls. Calls come from the whole dose curve; as a rule, active = well fitted inhibition curve with a large enough effect in the repeat runs; inconclusive = weak or mixed curves, or effect the other way; inactive = no such curve, though single readings can be large or run the other way.

The molecules below were run against Nuclear receptor subfamily 1 group I member 3 (Homo sapiens) (UniProt Q14994) (assay: qHTS assay to identify small molecule antagonists of the constitutive androstane receptor (CAR) signaling pathway (AID 1224838;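 note: HepG2 cells stably expressing hCAR with CYP2B6 luciferase reporter stimulated by CITCO; nearly all actives have a fitted effect of over 40% in size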)). Conditions: HepG2-CYP2B6-hCAR luciferase, CITCO-stimulated, 24 h; series mostly up to 92.4 µM.
Chain of Nuclear receptor subfamily 1 group I member 3 (Homo sapiens) (Q14994 whole entry, looked up): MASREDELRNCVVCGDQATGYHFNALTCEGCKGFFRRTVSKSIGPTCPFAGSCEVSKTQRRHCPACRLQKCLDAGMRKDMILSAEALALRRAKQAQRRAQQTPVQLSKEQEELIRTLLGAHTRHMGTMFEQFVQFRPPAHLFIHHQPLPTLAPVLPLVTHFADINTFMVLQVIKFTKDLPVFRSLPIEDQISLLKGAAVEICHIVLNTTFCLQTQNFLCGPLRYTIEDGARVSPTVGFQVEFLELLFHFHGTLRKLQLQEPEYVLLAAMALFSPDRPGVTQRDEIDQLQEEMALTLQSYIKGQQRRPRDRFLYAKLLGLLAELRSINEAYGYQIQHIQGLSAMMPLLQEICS
Excerpt: U.S. Tox21 Program National Center for Advancing Translational Sciences [NCATS] NIH Chemical Genomics Center [NCGC] U.S. Environmental Protection Agency [EPA] National Institutes of Environmental Health Sciences [NIEHS] National Toxicology Program [NTP] U.S. Food and Drug Administration [FDA] Tox21 Assay Overview: The constitutive androstane receptor (CAR) is a nuclear receptor which regulates multiple drug metabolizing enzymes (DMEs) and transporters. Activating CAR will generally increase the transcription and subsequent translation of CYP2B6 and CYP3A4. These two DMEs represent about 50% of the drug metabolizing potential in the body. When CAR is deactivated, the metabolizing potential in the body will decrease, subsequently increasing the toxicity in the body or lowering the therapeutic potential of a pro-drug. Recently, there have also been studies performed indicating CARs role in energy metabolism and cancer therapy. Therefore, inhibiting CARs activity could have a potential effect on diabetes and cancer. Identifying environmental toxins and compounds which modulate CAR, through the use of the Tox21 10K compound collection, will be an important step in determining the toxicity and potential therapeutic effects these factors will have on the human body.
Tox21 Assay Protocol Summary: A double-stable (hCAR and CYP2B6-2.2kb) transfected cell line, derived from human hepatoma (HepG2) cells, was utilized for the duration of the quantitative high-throughput screens. The HepG2-CYP2B6-hCAR cells suspended in DMEM culture medium supplemented with 10% FBS, 5 ug/mL blasticidin, 0.5 mg/mL geneticin, 100 U/mL penicillin and 100 ug/mL streptomycin were dispensed at 2500 cells/4 uL/well in 1536-well white solid bottom plates using a Multidrop Combi. After the assay plates were incubated at 37 C/5% CO2 for 4 hrs, 23 nL of compounds at 15 concentrations (from 5-48 columns) or positive control (from 1 to 4 columns) were transferred to the assay plates using a Pintool station. One uL of CITCO, was added using a Flying Reagent Dispenser to generate a final concentration of 50 nM CITCO inside each well. After a 24 hr incubation period at 37 C/5% CO2, four uL of ONE-Glo reagent was added into the assay plates using a Flying Reagent Dispenser. After a 30 min incubation period at room temperature, the luminescence intensity in the assay plates was measured using a ViewLux plate reader.
Potency is the fitted concentration of half-maximal effect.

| Compound | Potency | activity, negative = inhibition |
| --- | --- | --- |
| O=C(O)CCCl | inactive | – |
| NS(=O)(=O)c1cc(C(=O)O)cc(N2CCCC2)c1Oc1ccccc1 | inactive | – |
| CCOC(=O)[C@H](CCc1ccccc1)N[C@@H](C)C(=O)N1[C@H](C(=O)O)C[C@@H]2CCC[C@@H]21 | inactive | – |
| O=C1CCCCCCCCCCCN1 | inactive | – |
| CCOC(=O)c1ccc(C)cc1 | inactive | – |
| CC(C)c1cc2c(cc1S(=O)(=O)O)[C@@]1(C)CCC[C@@](C)(C(=O)O)[C@@H]1CC2 | inactive | – |
| Brc1c(NC2=NCCN2)ccc2nccnc12 | inactive | – |
| CC1(C)C(O)C(C)(C)C1O (stereo not given) | inactive | – |
| NC(=O)c1ccc([N+](=O)[O-])cc1 | inactive | – |
| CO[C@]12C[C@@H](COC(=O)c3cncc(Br)c3)CN(C)[C@@H]1Cc1cn(C)c3cccc2c13 | inactive | – |
| CC(C(=O)O)c1ccc(CC2CCCC2=O)cc1 (stereo not given) | inactive | – |
| COc1ccc2c(c1)c(CC(=O)OCC(=O)O)c(C)n2C(=O)c1ccc(Cl)cc1 | inactive | – |
| C=CCCCCCCCCC=O | inactive | – |
| CC(C)CNCC(C)C | inactive | – |
| COC(=O)CC(C)=O | inactive | – |
| O=c1n(CCO)c(=O)n(CCO)c(=O)n1CCO | inactive | – |
| CN1CCC(=C2c3ccccc3CC(=O)c3sccc32)CC1 | inactive | – |
| Nc1nc2c(ncn2COC(CO)CO)c(=O)[nH]1 | inactive | – |
| OC(CCN1CCCCC1)(c1ccccc1)C1CC2C=CC1C2 (stereo not given) | inactive | – |
| O=[N+]([O-])c1ccc(F)cc1F | inactive | – |

| Compound | Potency | activity, negative = inhibition |
| --- | --- | --- |
| C1CN(CCOCCN2CCOCC2)CCO1 | inactive | – |
| CCc1nccnc1CC | – | -16.5% [at 19 µM] (inactive) |
| CCN1CCC[C@H]1CNC(=O)c1c(O)c(Cl)cc(Cl)c1OC | inactive | – |
| COc1nc(N)nc2c1ncn2[C@@H]1O[C@H](CO)[C@@H](O)[C@@H]1O | inactive | – |
| c1ccc([C@H]2CN3CCSC3=N2)cc1 | inactive | – |
| OCCOc1ccc(OCCO)cc1 | inactive | – |
| CCCCCOC(=O)CCCCC | inactive | – |
| CC(=O)Nc1c(I)cc(I)c(C(=O)O)c1I | inactive | – |
| CCCN(CCC)CCc1cccc2c1CC(=O)N2 | inactive | – |
| O=C(O)CCCc1ccccc1 | inactive | – |
| CC(C)(C)c1nnc(NS(=O)(=O)c2ccccc2)s1 | inactive | – |
| CC(C)NCC(O)c1ccc(NS(C)(=O)=O)cc1 (stereo not given) | inactive | – |
| CC(NC(CCc1ccccc1)C(=O)O)C(=O)N1C(=O)N(C)CC1C(=O)O (stereo not given) | inactive | – |
| CN(C)CCCNCCCN(C)C | inactive | – |
| CCC(C)C1CCCCC1=O (stereo not given) | inactive | – |
| Cc1c(NC(C)C)c(=O)n(-c2ccccc2)n1C | inactive | – |
| N#Cc1ccc(C2CCCc3cncn32)cc1 (stereo not given) | inactive | – |
| N[C@@H](C(=O)N[C@@H]1C(=O)N2C(C(=O)O)=C(Cl)CS[C@H]12)c1ccccc1 | – | -13.2% [at 8.39 µM] (inactive) |
| CCn1nc(C(=O)O)c(=O)c2cc3c(cc21)OCO3 | inactive | – |
| C[N+](C)(C)CCCCCC[N+](C)(C)C | inactive and 26.6 µM (active) | – |
